The source of these data is PubChem BioAssay.

The source made the active and inactive calls.

Assay [1] is described as follows: optical density shifts of acrAB sulA E. coli – strain DRC41, OD650, 48 h, E. coli filamentation inducer project, primary screen (AID 1152).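 Also: E. coli MC1000 strain DRC41 lacking acrAB efflux pump and sulA.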 As to conditions: higher = more signal, called active from +8 up or from −8 down.
Assay [2] can be described thus: probe aLefty1 binding on compound microarray – biochemical, small-molecule microarray, 635/667 nm fluorescence, primary screen (AID 1153).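 Also: score merges spot fluorescence with signal-to-noise ratio from the scanned slide images.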 As to conditions: higher = more signal.
The nature of assay [3]: plasmodial surface anion channel blockers, osmotic lysis – cell-based, P. falciparum Indochina, OD700, 1 h, primary screen (AID 1154). Conditions: P. falciparum Indochina infected RBC osmotic lysis, higher = more signal, called active from +8 up or from −8 down.
Assay [4] in a line: plasmodial surface anion channel blockers, osmotic lysis – cell-based, P. falciparum Indochina, OD700, 2 h, primary screen (AID 1155).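 Also: lysis reports solute entry through the parasite surface anion channel PSAC.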 Conditions: P. falciparum Indochina infected erythrocytes, higher = more signal, called active from +8 up or from −8 down.
A short description of assay [5]: changes in parasitized red cell lysis, either direction – P. falciparum Indochina, OD700, 3 h, PSAC antagonist project, primary screen (AID 1156). As to conditions: P. falciparum-infected erythrocytes, osmotic lysis, higher = more signal, called active from +8 up or from −8 down.
Assay [6] can be described thus: plasmodial surface anion channel blockers, osmotic lysis – cell-based, P. falciparum Indochina, OD700, 18 h, primary screen (AID 1157). Conditions: P. falciparum Indochina infected erythrocytes, osmotic lysis OD700, 18 h; higher = more signal, called active from +8 up or from −8 down.
Assay [7] can be described thus: S6 kinase pathway phospho-S6 level changes – cell-based, A549, cytoblot, luminescence, serum-stimulated, primary screen (AID 1158).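 Also: serum-stimulated A549 lung adenocarcinoma cells; signal is phosphorylated S6 detected by cytoblot immunostaining with HRP secondary.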 As to conditions: 5 h, higher = more signal.
The target in assay [8] is NADPH oxidase 2 (Homo sapiens) (UniProt P04839). As to the kind of experiment: compounds shifting NOX2 Amplex Red fluorescence – cell-based, HEK293-NOX2, PMA-stimulated, NOX inhibitor project, primary screen (AID 1159). Also: test concentration not given here. As to conditions: 45 min, higher = more signal, called active from +8 up or from −8 down.
Assay [9] addresses NADPH oxidase 4 (Homo sapiens) (UniProt Q9NPH5). As to the kind of experiment: compounds shifting NOX4 Amplex Red fluorescence – cell-based, HEK293-NOX4, tetracycline-induced, NOX inhibitor project, primary screen (AID 1160). As to conditions: HEK293-NOX4, Amplex Red H2O2 fluorescence, 45 min; higher = more signal, called active from +8 up or from −8 down.
Assay [10] addresses NADPH oxidase 5 (Homo sapiens) (UniProt Q96PH1). Briefly: compounds shifting NOX5 Amplex Red fluorescence – cell-based, HEK293-NOX5, NOX inhibitor project, primary screen (AID 1161). As to conditions: HEK293-NOX5, ionomycin, 45 min, higher = more signal.
A short description of assay [11]: compound effects on lung adenocarcinoma cell viability – A549, calcein-AM fluorescence, 48 h, basal, profiling panel (AID 1162). Also: test concentration not given here. Conditions: higher = more signal.
The nature of assay [12]: compound effects on differentiated 3T3-L1 adipocyte viability – cell-based, 3T3-L1 adipocytes, calcein-AM fluorescence, 48 h, basal, profiling panel (AID 1163). Also: test concentration not given here. As to conditions: 3T3-L1 adipocytes viability, higher = more signal.
Assay [13] can be described thus: compound effects on hepatocellular carcinoma cell viability – HepG2, calcein-AM fluorescence, 48 h, basal, profiling panel (AID 1164). Also: test concentration not given here. As to conditions: higher = more signal.
The nature of assay [14]: compound effects on multiple myeloma cell viability – MM1S, calcein-AM fluorescence, 48 h, basal, profiling panel (AID 1165). Also: test concentration not given here. As to conditions: higher = more signal.
Assay [15] in a line: calcein-AM signal in unstimulated myeloma cells – cell-based, calcein-AM fluorescence, 48 h, PK04 Diversity Set, profiling panel (AID 1166).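 Also: cells grown under basal conditions without added stimulus; test concentration not given here.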 As to conditions: RPMI8226 myeloma viability, higher = more signal.
Assay [16] in a line: JC-1 mitochondrial signal, unstimulated HepG2 cells – cell-based, JC-1 fluorescence, 24 h, 100 nL compound, profiling panel (AID 1167). Also: test concentration not given here. Conditions: HepG2 mitochondrial potential, higher = more signal.
Assay [17] can be described thus: JC-1 mitochondrial signal, unstimulated adipocytes – cell-based, JC-1 fluorescence, 3T3-L1 adipocytes, 24 h, 100 nL compound, profiling panel (AID 1168). Also: test concentration not given here. Conditions: JC-1 mitochondrial fluorescence, higher = more signal, called active from +8 up or from −8 down.
Assay [18] can be described thus: JC-1 mitochondrial signal, unstimulated myeloma cells – cell-based, JC-1 fluorescence, RPMI8226, 24 h, 100 nL compound, profiling panel (AID 1169). Also: test concentration not given here. Conditions: JC-1 mitochondrial potential fluorescence, higher = more signal.
A short description of assay [19]: JC-1 mitochondrial signal, unstimulated MM1S myeloma – cell-based, JC-1 fluorescence, 24 h, 100 nL compound, profiling panel (AID 1170). Also: test concentration not given here. Conditions: MM1S mitochondrial potential, higher = more signal.
Assay [20] is described as follows: resazurin metabolic signal in A549 cells – cell-based, resazurin fluorescence, 24 h, PK04 Diversity Set, profiling panel (AID 1171). Also: test concentration not given here. Conditions: A549 viability, higher = more signal, called active from +8 up or from −8 down.

Sequence of NADPH oxidase 4 (Homo sapiens) (Q9NPH5 whole entry, looked up): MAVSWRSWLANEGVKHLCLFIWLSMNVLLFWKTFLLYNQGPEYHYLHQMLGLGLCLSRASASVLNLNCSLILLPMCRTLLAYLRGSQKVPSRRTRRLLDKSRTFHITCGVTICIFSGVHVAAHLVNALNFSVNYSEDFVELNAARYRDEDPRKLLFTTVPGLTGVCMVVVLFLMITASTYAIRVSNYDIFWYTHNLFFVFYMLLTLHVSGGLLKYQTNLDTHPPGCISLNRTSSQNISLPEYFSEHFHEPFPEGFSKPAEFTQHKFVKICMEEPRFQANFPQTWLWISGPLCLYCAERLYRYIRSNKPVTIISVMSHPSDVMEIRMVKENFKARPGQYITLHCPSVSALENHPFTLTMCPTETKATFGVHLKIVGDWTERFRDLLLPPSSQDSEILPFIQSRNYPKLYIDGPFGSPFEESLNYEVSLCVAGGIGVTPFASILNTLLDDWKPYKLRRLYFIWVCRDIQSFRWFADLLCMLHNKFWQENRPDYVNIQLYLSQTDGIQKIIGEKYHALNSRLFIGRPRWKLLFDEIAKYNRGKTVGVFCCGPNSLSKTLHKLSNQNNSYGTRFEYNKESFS
Sequence of NADPH oxidase 5 (Homo sapiens) (Q96PH1 whole entry, looked up): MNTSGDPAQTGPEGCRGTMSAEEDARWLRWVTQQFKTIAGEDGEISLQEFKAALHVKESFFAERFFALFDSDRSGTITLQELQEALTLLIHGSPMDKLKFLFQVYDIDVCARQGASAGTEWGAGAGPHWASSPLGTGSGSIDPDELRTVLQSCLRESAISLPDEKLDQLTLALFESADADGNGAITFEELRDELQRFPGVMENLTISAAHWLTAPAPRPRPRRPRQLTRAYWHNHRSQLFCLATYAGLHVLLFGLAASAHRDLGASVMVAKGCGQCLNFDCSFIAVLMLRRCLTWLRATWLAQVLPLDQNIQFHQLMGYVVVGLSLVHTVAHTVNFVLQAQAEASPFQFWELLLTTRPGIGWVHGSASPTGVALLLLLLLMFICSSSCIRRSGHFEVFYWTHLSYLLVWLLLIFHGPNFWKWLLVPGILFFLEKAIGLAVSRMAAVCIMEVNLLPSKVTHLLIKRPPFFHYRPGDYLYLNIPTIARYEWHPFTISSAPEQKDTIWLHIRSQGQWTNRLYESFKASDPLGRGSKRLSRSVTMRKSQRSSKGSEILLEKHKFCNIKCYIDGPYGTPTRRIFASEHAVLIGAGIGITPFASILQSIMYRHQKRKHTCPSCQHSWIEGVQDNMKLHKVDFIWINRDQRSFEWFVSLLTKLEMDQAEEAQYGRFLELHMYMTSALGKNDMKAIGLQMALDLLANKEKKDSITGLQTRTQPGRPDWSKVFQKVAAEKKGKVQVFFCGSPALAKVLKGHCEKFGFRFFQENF
Sequence of NADPH oxidase 2 (Homo sapiens) (P04839 whole entry, looked up): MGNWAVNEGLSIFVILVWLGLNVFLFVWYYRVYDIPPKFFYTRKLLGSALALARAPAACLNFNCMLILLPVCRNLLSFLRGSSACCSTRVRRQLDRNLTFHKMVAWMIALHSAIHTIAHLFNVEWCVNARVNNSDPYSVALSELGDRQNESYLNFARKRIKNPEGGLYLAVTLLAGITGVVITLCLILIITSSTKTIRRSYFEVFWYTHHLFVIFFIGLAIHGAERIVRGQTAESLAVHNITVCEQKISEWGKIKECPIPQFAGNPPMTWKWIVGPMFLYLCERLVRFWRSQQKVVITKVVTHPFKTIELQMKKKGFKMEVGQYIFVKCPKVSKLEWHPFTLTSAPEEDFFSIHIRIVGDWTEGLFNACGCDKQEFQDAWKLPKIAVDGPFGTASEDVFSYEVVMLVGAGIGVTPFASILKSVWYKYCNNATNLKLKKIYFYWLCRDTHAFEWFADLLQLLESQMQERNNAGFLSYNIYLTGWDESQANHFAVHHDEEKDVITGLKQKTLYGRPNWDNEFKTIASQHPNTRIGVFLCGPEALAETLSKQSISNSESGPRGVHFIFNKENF

Consider `C=CCC(OC(C)=O)[C@@H]1[C@@H](N(Cc2ccc(-c3ccccc3)cc2)C(=O)Cc2ccc(F)cc2)c2cc(OCCCO)ccc2N1C(=O)c1ccc2ccccc2c1` (stereo not given in full), for which the z-score in assay [1] is 0.185 (inactive); in [3], -0.0408 (inactive); in assay [4], 0.345 (inactive); in assay [5], -0.348 (inactive); in [6], 0.703 (inactive); in [7], -0.0772. For the same compound, the z-score in assay [8] was 0.719 (inactive); in assay [9] it was 0.587 (inactive); in assay [10], 1.82; in assay [11], 0.444; in assay [12], 0.0021; in assay [13], 0.278. For the same compound, the z-score in assay [14] is -0.895; in assay [15], -0.344; in assay [16], 1.61; in [17], -0.413 (inactive); in assay [18] it was -0.192; in assay [19], 0.769. Also, the z-score in assay [20] was 0.799 (inactive). This compound also had a composite z-score in assay [2] of 0.193.

On to `CCCCN1CC=CC23O[C@@H]4/C=C\CCCOC(=O)C4[C@H]2C(=O)N(CCCCCO)[C@@H]3C1=O` (stereo not given in full), for which the z-score in assay [1] is -0.852 (inactive); in assay [3] it was 0.896 (inactive); in assay [4], 0.481 (inactive); in assay [5], -0.765 (inactive); in assay [6], 0.0625 (inactive); in [7], -0.782. Moreover, the z-score in assay [8] was 1.07 (inactive); in assay [9] it was -0.18 (inactive); in assay [10], 1.74; in [11], -0.234; in [12] it was 1.14; in assay [13], -0.195. Besides, the z-score in assay [14] is 1.46; in assay [15], 0.0001; in [16], -0.327; in assay [17] it was 0.783 (inactive); in assay [18], 0.163; in assay [19], -0.0801. Besides, in [20], the z-score is 0.356 (inactive). The composite z-score in assay [2] was -0.328.

For the compound `O=c1cccc(-c2ccccc2Cl)o1`, the z-score in assay [1] is -0.685 (inactive); in [3], 0.298 (inactive); in assay [4] it was 0.585 (inactive); in [5], -0.187 (inactive); in assay [6] it was 0.414 (inactive); in assay [7], -0.767. Moreover, the z-score in [8] was 0.182 (inactive); in [9], -0.914 (inactive); in assay [10], 0.863; in [11], 0.586; in [12], 0.528; in [13] it was 0.614. Besides, the z-score is -1.04 in [14]; 0.0055 in assay [15]; -0.98 in assay [16]; -0.428 (inactive) in [17]; -0.103 in [18]; 0.304 in assay [19]. In [20], the z-score was -0.0719 (inactive). The compound also had a composite z-score in assay [2] of -0.456.

In the case of `C#CCN(C/C=C/c1ccccc1)[C@H](CO)c1ccccc1`, the z-score was -1.3 (inactive) in assay [1]; 6.86 (inactive) in [3]; 0.893 (inactive) in assay [4]; 0.0025 (inactive) in assay [5]; 0.305 (inactive) in assay [6]; -0.617 in assay [7]. Also, the z-score in assay [8] was 0.403 (inactive); in assay [9], 0.04 (inactive); in assay [10] it was -3.98; in assay [11], -1.94; in assay [12], -0.27; in [13], -1.76. The z-score in assay [14] is -2.02; in assay [15] it was -1.96; in assay [16], -2.74; in [17] it was -0.471 (inactive); in [18], -0.746; in [19], 0.0614. For the same compound, the z-score in [20] is -0.96 (inactive). This compound returned a composite z-score in assay [2] of -0.241.

`C#CCN1[C@@H](Cc2ccc(O)cc2)C(=O)O[C@H](Cc2ccccc2)[C@@H]1/C=C/C1CC1`: the z-score in [1] was -0.332 (inactive); in assay [3], 2.45 (inactive); in [4], 0.0937 (inactive); in assay [5], -1.15 (inactive); in [6] it was 0.0357 (inactive); in assay [7], -0.663. In addition, the z-score is -0.759 (inactive) in assay [8]; -0.462 (inactive) in assay [9]; -1.54 in assay [10]; -2.82 in [11]; -0.145 in [12]; -3.44 in assay [13]. For the same compound, the z-score is -3.22 in assay [14]; -3.96 in [15]; -3.57 in assay [16]; -0.0548 (inactive) in [17]; -1.23 in [18]; -0.744 in [19]. Also, the z-score in assay [20] is -1.01 (inactive). For the same compound, the composite z-score in assay [2] was -0.196.

Consider `CC(C)NC(=O)[C@@H]1c2ccccc2C(=O)N(C(C)C)[C@H]1c1ccc(CO)cc1`, for which the z-score is 1.17 (inactive) in [1]; 3.85 (inactive) in assay [3]; 1.18 (inactive) in assay [4]; 0.151 (inactive) in [5]; 0.207 (inactive) in assay [6]; 0.0843 in assay [7]. The z-score was 0.274 (inactive) in [8]; 0.614 (inactive) in [9]; 0.964 in assay [10]; 0.772 in [11]; 0.0383 in assay [12]; 1.8 in assay [13]. Further, the z-score in [14] is 0.333; in assay [15], 0.947; in [16], 1.59; in assay [17], -0.423 (inactive); in assay [18], -0.104; in [19] it was -0.952. For the same compound, in assay [20], the z-score was 0.842 (inactive). The composite z-score in assay [2] is -0.228.

Consider `OCC1C=C(/C=C/c2ccccc2)CN1Cc1ccccc1Br` (stereo not given), for which the z-score was 0.785 (inactive) in [1]; 6.56 (inactive) in assay [3]; 0.673 (inactive) in assay [4]; 1.17 (inactive) in assay [5]; 0.499 (inactive) in [6]; 0.0524 in assay [7]. Further, the z-score in [8] is 0.887 (inactive); in assay [9], -2.84 (inactive); in assay [10], -0.691; in assay [11], -0.58; in assay [12] it was 1.21; in [13], 0.0668. Moreover, the z-score was -3.2 in [14]; -3.64 in [15]; 1.35 in [16]; 0.401 (inactive) in [17]; -0.923 in assay [18]; -1.87 in assay [19]. For the same compound, in [20], the z-score is -0.535 (inactive). For the same compound, the composite z-score in assay [2] is 0.457.

Turning to `C#CCN1[C@H](/C=C/C2CC2)[C@H](Cc2ccccc2)OC(=O)[C@@H]1Cc1ccccc1`, the z-score was -0.625 (inactive) in assay [1]; 0.128 (inactive) in assay [3]; 0.224 (inactive) in assay [4]; -0.491 (inactive) in assay [5]; -0.16 (inactive) in [6]; 0.0807 in [7]. Moreover, the z-score is -0.263 (inactive) in assay [8]; -0.367 (inactive) in [9]; -1.98 in assay [10]; -0.627 in assay [11]; 0.0556 in assay [12]; -0.0365 in assay [13]. Besides, the z-score was -2.65 in [14]; -2.47 in assay [15]; 1.31 in assay [16]; -0.0709 (inactive) in assay [17]; -0.294 in assay [18]; -0.719 in assay [19]. Also, the z-score in assay [20] was 2.37 (inactive). The compound also came in with a composite z-score in assay [2] of -0.306.
